Assay results: PubChem BioAssay (NCATS)
Inconclusive results are not listed. The source made the active and inactive calls. Calls follow the shape of the full dose curve.

What follows are molecules tested against Atrial natriuretic peptide receptor 1 (Homo sapiens) (UniProt P16066) (assay: Natriuretic polypeptide receptor (hNpr1) antagonism - Pilot CMLD screen (AID 1347052;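 also: HEK293 cells with hNpr1 stimulated by hNppA peptide at 0.1 nM; cGMP level read as GloSensor luciferase luminescence after agonist stimulation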)). Conditions: HEK293 hNpr1 GloSensor cGMP luminescence, ANP-stimulated; series mostly up to 9.22 µM; activity change, negative = inhibition: at the top concentration.
Atrial natriuretic peptide receptor 1 (Homo sapiens), sequence (P16066 whole entry, looked up): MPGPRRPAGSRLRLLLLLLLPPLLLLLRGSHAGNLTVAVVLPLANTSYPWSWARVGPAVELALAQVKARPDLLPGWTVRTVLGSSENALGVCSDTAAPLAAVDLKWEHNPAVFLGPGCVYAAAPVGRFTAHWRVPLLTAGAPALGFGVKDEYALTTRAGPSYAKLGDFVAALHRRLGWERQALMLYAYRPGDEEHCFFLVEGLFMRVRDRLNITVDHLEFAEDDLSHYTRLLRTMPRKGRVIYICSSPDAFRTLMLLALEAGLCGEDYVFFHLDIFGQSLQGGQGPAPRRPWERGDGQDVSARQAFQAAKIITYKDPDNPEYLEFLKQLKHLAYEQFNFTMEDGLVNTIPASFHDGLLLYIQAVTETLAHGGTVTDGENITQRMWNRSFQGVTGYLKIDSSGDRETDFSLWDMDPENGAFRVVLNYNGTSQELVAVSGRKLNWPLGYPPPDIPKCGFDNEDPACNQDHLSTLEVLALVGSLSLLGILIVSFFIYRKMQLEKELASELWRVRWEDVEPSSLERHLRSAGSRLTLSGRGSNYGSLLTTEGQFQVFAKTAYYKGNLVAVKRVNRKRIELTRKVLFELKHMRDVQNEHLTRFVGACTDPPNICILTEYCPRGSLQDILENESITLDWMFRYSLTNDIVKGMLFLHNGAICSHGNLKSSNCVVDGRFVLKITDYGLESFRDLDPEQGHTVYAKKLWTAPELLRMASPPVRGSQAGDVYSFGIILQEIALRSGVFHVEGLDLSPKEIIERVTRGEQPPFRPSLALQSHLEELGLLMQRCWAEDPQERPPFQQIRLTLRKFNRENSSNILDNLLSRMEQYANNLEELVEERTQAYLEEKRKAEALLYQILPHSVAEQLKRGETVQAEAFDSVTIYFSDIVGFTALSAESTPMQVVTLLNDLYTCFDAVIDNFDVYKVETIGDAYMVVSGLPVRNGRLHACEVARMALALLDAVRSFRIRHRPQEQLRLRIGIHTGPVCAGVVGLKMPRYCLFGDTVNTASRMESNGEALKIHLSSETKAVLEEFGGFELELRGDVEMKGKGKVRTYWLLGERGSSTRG
% is scaled to controls: 0 for no effect and ±100 for the full control effect.

Activity change, negative = inhibition, inactive:
COC(=O)c1cc(C(=O)OC)n2c(C)cc3ccccc3c12 3.18%
C[C@H]1Cc2c(COc3ccccc3)nc3c(c2CO1)CN(S(=O)(=O)c1ccc2c(c1)OCCN2C)CC3 -0.366%
Cc1cc2c(c(=O)o1)[C@H]1O[C@](c3ccsc3)(Cc3c1ccc1ccccc31)O2 -2.17%
CCCC[C@]12Cc3cc(C#N)ccc3[C@H](O1)c1c(cc(C)n(-c3ccccc3)c1=O)O2 -1.28%
CC1(C)OCC([C@H](O)C2=CCCCC2=O)CO1 0.948%
C[C@@H]1CC2CCCC2[C@]2(O1)C(=O)Nc1ccccc12 (some centres undefined) 0.414%
COC(=O)[C@H]1[C@@H](c2ccccc2)NC(=O)N(CCc2cc(OC)c(OC)c(OC)c2)[C@@H]1C 5.68%
CCOC(=O)CCN1C(=O)[C@@H]2[C@H]3[C@H](O)[C@H](O)CC(=NNC(=O)OCc4ccccc4)[C@@H]3CC[C@H]2C1=O 8.82%
COC(=O)CCC(=O)OC1(C)C(=O)C=C2C=C(C3CC3)N(c3ccc(CO)cc3)C=C2C1=O (centres undefined) -3.28%
COc1ccc([C@]23Cc4cc(C#N)ccc4[C@H](O2)C2=C(CC4(CCCCC4)OC2=O)O3)cc1 3.89%
C#CCCCON=C1C[C@@H](O)[C@H](O)[C@H]2[C@@H]3C(=O)N(Cc4ccccc4)C(=O)[C@@H]3CC[C@H]12 2.88%
COc1ccc(O[C@H]2C=C[C@@H](c3ccccc3)O[C@H]2COC(=O)CCC(C)=NOC[C@@H](O)COCc2ccco2)cc1 2.21%
O[C@H](CC#CCOc1ccccc1)COCc1ccccc1 -3%
CC(CCC(=O)OC[C@H]1O[C@H](C#Cc2ccccc2)C=C[C@H]1Oc1ccc(C)cc1)=NO[C@H](C)c1cn([C@H](CO)Cc2ccccc2)nn1 -1.74%
